Reference: PubChem BioAssay (NCI)
This is part of a sample that, as a whole, favours compounds with a hit. Of some 79,000 tested, about 15% had one in any assay. Activity calls are given as the source filed them. No stated cut-off is given here; in the data, active means growth inhibition above about 70%; inactive means the rest.

Key:
[1] = NCI Yeast Anticancer Drug Screen. Data for the rad52 strain (AID 147);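 further: 0% = growth of vehicle-treated control cultures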; conditions: S. cerevisiae rad52 mutant growth inhibition, active compounds read high
Summary of the method: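 DNA repair-defective yeast; compound exposure; growth scored against vehicle controls.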

[2] = NCI Yeast Anticancer Drug Screen. Data for the wt1 strain (AID 149);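 further: 0% = growth of vehicle-treated wt1 cultures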; conditions: S. cerevisiae wt1 strain (SPY 50644) growth inhibition, active compounds read high
Summary of the method: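 Using yeast strain wt1, compound-induced growth inhibition was determined against vehicle-treated cultures.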

[3] = NCI Yeast Anticancer Drug Screen. Data for the rad50EPP+ strain (AID 151);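 further: 0% = growth of vehicle-treated control cultures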; conditions: S. cerevisiae rad50 mutant strain, active compounds read high
Summary of the method: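 rad50EPP+ yeast treated with test compounds. Readout: growth vs vehicle control.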

[4] = NCI Yeast Anticancer Drug Screen. Data for the rad50 strain (AID 155);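 further: 0% = growth of vehicle-only cultures of the same strain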; conditions: S. cerevisiae rad50 strain growth inhibition, active compounds read high
Summary of the method: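 Relative growth inhibition (compound vs vehicle) was measured in yeast with a defined repair-gene alteration.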

[5] = NCI Yeast Anticancer Drug Screen. Data for the mec2-1 strain (AID 157); conditions: S. cerevisiae mec2-1 strain, active compounds read high
Summary of the method: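 Growth inhibition is read against vehicle-treated controls after compound exposure of the mec2-1 yeast strain, which is defective in DNA damage repair or cell cycle control.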

[6] = NCI Yeast Anticancer Drug Screen. Data for the rad14 strain (AID 159);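 further: 0% = growth of vehicle-treated control cultures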; conditions: S. cerevisiae rad14 strain growth inhibition, active compounds read high
Summary of the method: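 Screen for anticancer potential: a yeast strain altered in DNA damage repair is grown with compound, and reduced growth is quantified against vehicle controls.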

[7] = NCI Yeast Anticancer Drug Screen. Data for the sgs1 mgt1 strain (AID 161);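 further: 0% = growth of cultures given vehicle only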; conditions: S. cerevisiae sgs1 mgt1 strain, active compounds read high
Summary of the method: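 Yeast cells carrying a defined DNA-repair defect were exposed to test compounds. Growth inhibition was measured relative to vehicle-treated controls.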

[8] = NCI Yeast Anticancer Drug Screen. Data for the CLN2oe strain (AID 163);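 further: 0% = growth of vehicle-only control cultures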; conditions: S. cerevisiae CLN2oe strain, active compounds read high
Summary of the method: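 Compound-treated yeast; growth vs vehicle ctrl = % inhibition. Genetically altered strain (cell-cycle control).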

[9] = NCI Yeast Anticancer Drug Screen. Data for the cln2 rad14 strain (AID 165);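 further: 0% = growth equal to vehicle treated cultures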; conditions: S. cerevisiae cln2 rad14 strain, active compounds read high
Summary of the method: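 Growth inhibition, relative to vehicle-treated controls, is the read-out. The test organism is a yeast strain with defined genetic alterations, cln2 rad14.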

[10] = NCI Yeast Anticancer Drug Screen. Data for the bub3 strain (AID 167); conditions: S. cerevisiae bub3 mutant strain, active compounds read high
Summary of the method: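 Screening used yeast with an engineered genetic alteration affecting cell cycle control. Compound-exposed cultures were compared with vehicle cultures, and reduced growth was taken as inhibition.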

[11] = NCI Yeast Anticancer Drug Screen. Data for the wt2 strain (AID 169);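 further: 0% = growth of vehicle-treated yeast cultures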; conditions: S. cerevisiae wt2 strain growth inhibition, active compounds read high
Summary of the method: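 Compound exposure of yeast; growth compared with vehicle controls; inhibition reported.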

[12] = NCI Yeast Anticancer Drug Screen. Data for the mlh1 strain (AID 171);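 further: 0% = growth of vehicle-treated control cultures of the same strain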; conditions: S. cerevisiae mlh1 strain growth inhibition, active compounds read high
Summary of the method: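 Compounds are applied to a genetically altered yeast strain, and its growth is compared with that of vehicle-treated cultures to give percent inhibition.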

[13] = NCI Yeast Anticancer Drug Screen. Data for the sgs1 strain (AID 173);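 further: 0% = growth of vehicle-only control cultures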; conditions: S. cerevisiae sgs1 mutant, active compounds read high
Summary of the method: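 Compounds applied to genetically altered yeast; growth compared with vehicle-treated cultures to give % inhibition.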

[14] = NCI Yeast Anticancer Drug Screen. Data for the mlh1 rad18 strain (AID 175); conditions: S. cerevisiae mlh1 rad18 strain growth inhibition, active compounds read high
Summary of the method: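 Cells of a genetically altered yeast strain, deficient in DNA damage repair, were treated with compound. Their growth was then compared with that of vehicle-treated cultures to give inhibition.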

[15] = NCI Yeast Anticancer Drug Screen. Data for the rad18 strain (AID 177); conditions: S. cerevisiae rad18 mutant growth inhibition, active compounds read high
Summary of the method: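 Compounds are applied to a repair-deficient yeast strain, and growth is compared with that of vehicle-treated cultures to give percent inhibition.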

[16] = at 5.0 µM (retest, dose inferred, filed as 0.5)
[17] = at 50.0 µM (retest, dose inferred, filed as 5.0)

Measured: growth inhibition

OCCN(CCO)c1ccc2c(c1)Cc1ccccc1-2
active: [7]; [17] 71% | [13]; at 100.0 µM 76% | [14]; [17] 84% | [14]; at 50.0 µM 77.4% | [15]; at 33.0 µM 82% | [15]; at 100.0 µM 90%
inactive: [1]; at 1.2 µM -9% | [1]; at 3.7 µM -15% | [1]; at 11.0 µM 3% | [1]; at 33.0 µM 20% | [1]; at 100.0 µM 43% | [2]; at 1.2 µM 0% | [2]; at 3.7 µM 5% | [2]; at 11.0 µM 6% | [2]; at 33.0 µM 6% | [2]; at 100.0 µM 17% | [3]; at 1.2 µM -6% | [3]; at 3.7 µM -3% | [3]; at 11.0 µM 17% | [3]; at 33.0 µM 43% | [3]; at 100.0 µM 53% | [4]; at 1.2 µM -12% | [4]; at 3.7 µM -15% | [4]; [16] 13% | [4]; at 11.0 µM -13% | [4]; at 33.0 µM 34% | [4]; [17] 48% | [4]; at 50.0 µM 34.1% | [4]; at 100.0 µM 65% | [5]; at 1.2 µM -3% | [5]; at 3.7 µM -4% | [5]; [16] 1% | [5]; at 11.0 µM -4% | [5]; at 33.0 µM -7% | [5]; [17] 12% | [5]; at 50.0 µM -11.8% | [5]; at 100.0 µM 1% | [6]; at 1.2 µM 3% | [6]; at 3.7 µM -4% | [6]; at 11.0 µM 23% | [6]; at 33.0 µM 15% | [6]; at 100.0 µM 31% | [7]; [16] 8% | [7]; at 50.0 µM 52.2% | [8]; at 1.2 µM -9% | [8]; at 3.7 µM -8% | [8]; at 11.0 µM -16% | [8]; at 33.0 µM -11% | [8]; at 100.0 µM -7% | [9]; [16] 6% | [9]; [17] 6% | [9]; at 50.0 µM -2.7% | [10]; at 1.2 µM -9% | [10]; at 3.7 µM -8% | [10]; [16] 2% | [10]; at 11.0 µM -13% | [10]; at 33.0 µM -13% | [10]; [17] 27% | [10]; at 50.0 µM 10.4% | [10]; at 100.0 µM 1% | [11]; at 1.2 µM 5% | [11]; at 3.7 µM 9% | [11]; at 11.0 µM 14% | [11]; at 33.0 µM 29% | [11]; at 100.0 µM 45% | [12]; at 1.2 µM -13% | [12]; at 3.7 µM -7% | [12]; at 11.0 µM -6% | [12]; at 33.0 µM -6% | [12]; at 100.0 µM 26% | [13]; at 1.2 µM -14% | [13]; at 3.7 µM -10% | [13]; at 11.0 µM 13% | [13]; at 33.0 µM 44% | [14]; [16] 23% | [15]; at 1.2 µM -8% | [15]; at 3.7 µM 4% | [15]; at 11.0 µM 18%
